Measurements: PubChem BioAssay

Target: Torsin-1A (Homo sapiens) (UniProt O14656)
Test: torsin A binders from cell lysate, primary screen, small-molecule microarray, wild-type, 635/667 nm (AID 1149)
Settings: COS7 hTOR1A-WT lysate, 635 nm fluorescence, higher = more signal

Chain of Torsin-1A (Homo sapiens) (O14656 whole entry, looked up): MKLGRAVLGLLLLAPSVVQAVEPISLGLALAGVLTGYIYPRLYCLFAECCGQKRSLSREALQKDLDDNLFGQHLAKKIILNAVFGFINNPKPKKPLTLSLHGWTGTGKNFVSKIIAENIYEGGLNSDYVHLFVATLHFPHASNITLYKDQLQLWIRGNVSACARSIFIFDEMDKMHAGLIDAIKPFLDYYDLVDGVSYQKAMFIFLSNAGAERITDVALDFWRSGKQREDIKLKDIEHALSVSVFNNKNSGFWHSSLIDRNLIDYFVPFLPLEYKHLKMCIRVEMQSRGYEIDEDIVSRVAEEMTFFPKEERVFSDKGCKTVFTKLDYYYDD

Compound	composite z-score
O=C(OCc1ccccc1)C1=CCC2c3[nH]c4ccccc4c3C(=O)C1N2S(=O)(=O)c1ccccc1[N+](=O)[O-] (configuration not stated)	0.498
CC(C)=CCN[C@H](CO)c1ccccc1	-0.801
O=C(c1ccccc1)N1Cc2ccccc2C[C@@]2(COC(c3ccc(OCCCO)cc3)=N2)C1=O	0.655
COC(=O)[C@H](Cc1ccccc1)N1CC2=C[C@@H](C3CC3)n3c(=O)n(C)c(=O)n3[C@H]2[C@@H]1[C@@H](O)Cc1ccccc1	0.413
COc1ccc(C#Cc2ccc3c(c2)[C@]2(C(=O)N3)[C@H](C(=O)NC[C@H](O)c3ccccc3)[C@H]3C(=O)O[C@H](c4ccccc4)[C@H](c4ccccc4)N3[C@@H]2c2ccc(O)cc2)cc1	0.179
CC(C)C(=C=CC[C@@H](O)c1ccc(OCCO)cc1)C[C@@H](O)COCc1ccccc1	-0.372
CCCCCN1CC=CC23O[C@@H]4C=CCCOC(=O)C4[C@H]2C(=O)N(CCCCCO)[C@@H]3C1=O (some centres not stated)	1.82
CN1C=C(C(=O)OCCS(C)(=O)=O)C(C(=O)OCCS(C)(=O)=O)=CC(c2ccc(CO)cc2)=CC1C1CC1 (configuration not stated)	0.738
COc1cc(C(O)C2C=CC3C(=O)NC(=O)C3N2Nc2ccccn2)cc(OC)c1OC (configuration not stated)	0.366
CN(C)CCCC[C@@H]1NC(=O)[C@H]2C[C@@H](C(=O)NCCCCCCN)[C@@H](c3ccc(O)cc3)N2C1=O	1.13
Cc1ccc(S[C@]2(C(=O)NCCCN(C)C)CC(=O)N(Cc3cc(C(F)(F)F)cc(C(F)(F)F)c3)[C@@H]2c2ccc(CO)cc2)cc1	-0.0089
CC1(C)[C@@H]2CC(C(O)C3C=CC4C(=O)N(c5ccccc5)C(=O)C4N3Nc3ccc([N+](=O)[O-])cc3)=C[C@H]1C2 (some centres not stated)	1.18
O=C1c2ccccc2[C@](Cc2ccccc2I)(C(=O)NCC(F)(F)F)[C@H](c2ccc(CO)cc2)N1Cc1ccccc1Cl	-0.14
C=C(COC)C(=O)CC[C@@H](OC(C)=O)c1ccc(CO)o1	0.463
COc1ccccc1CN1C(=O)c2ccccc2[C@@H](C(=O)NC2CC2)[C@@H]1c1ccc(CO)cc1	0.848
COc1ccc(CCNC(=O)[C@@]2(Sc3ccc(C)cc3)CC(=O)N(C(C)C)[C@@H]2c2ccc(CO)cc2I)cc1	0.0086
CCC[C@@H]1C[C@@]1(CCC)[C@@H](NS(=O)(=O)c1cccc2cccnc12)c1ccc(Cl)cc1	-0.405
CCCC[C@@H]1C[C@H]1[C@@H](NC(=O)c1ccccc1)c1ccc(C(=O)OC)cc1	-2.83
[N-]=[N+]=Nc1ccccc1[C@@H]1OC(c2ccc(OCCCO)cc2)=N[C@]1(CCS(=O)(=O)c1ccccc1)C(N)=O	0.641
COc1cc2c(cc1O)C(C1CC1)N(Cc1sc3ccccc3c1Cl)CC2 (configuration not stated)	1.45
CO[C@H]1O[C@H](CO)[C@@H](OC(=O)Nc2ccccc2)[C@H](OC(=O)Nc2ccccc2)[C@@H]1OC(=O)Nc1ccccc1	0.451
COc1cccc(-c2cccc(=O)o2)c1	0.0114
C=CCN1C(=O)[C@@]2(CC=C)N=C(c3ccc(OCCCO)cc3)O[C@H]2c2ccccc21	0.537
COCCOC(=O)N1C(=O)[C@@]2(c3cc(C#CCC(C(=O)OC)C(=O)OC)ccc31)[C@H](C(=O)Nc1nc3ccccc3s1)[C@H]1C(=O)O[C@H](c3ccccc3)[C@H](c3ccccc3)N1[C@@H]2c1ccccc1OCCO	0.776
O=C1N[C@@H](Cc2ccccc2)C(=O)N2[C@@H]1C[C@@H](C(=O)O)[C@H]2c1cccc(OCCO)c1	1.14
C=CCOC(=O)[C@H]1[C@@H]2C(=O)O[C@@H](c3ccccc3)[C@@H](c3ccccc3)N2[C@@H](c2ccc(OCCOC(=O)[C@H]3C[C@H]4C(=O)N[C@@H](CCCCNC(C)=O)C(=O)N4[C@H]3c3ccc(O)cc3)cc2)[C@]12C(=O)Nc1ccc(I)cc12	0.807

Target: Torsin-1A (Homo sapiens) (UniProt O14656)
Test: small-molecule binders of mutant TOR1A in lysate, primary screen, cell lysate, small-molecule microarray, COS7 lysate, 635/667 nm fluorescence (AID 1150);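 also: score pools 667 nm emission and signal to noise measuring lysate protein binding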
Settings: COS7 hTOR1A mutant lysate, 635 nm fluorescence, higher = more signal

Compound	composite z-score
COCCOC(=O)N1C(=O)[C@@]2(c3cc(C#Cc4ccc(OC)cc4)ccc31)[C@H](c1ccc(OCCO)cc1)N1[C@H](c3ccccc3)[C@H](c3ccccc3)OC(=O)[C@H]1[C@@H]2C(=O)N1CCN(c2ncccn2)CC1	0.775
C[N+](C)(C)CCCCCCNC(=O)[C@@H]1C[C@@H]2C(=O)N[C@@H](Cc3ccccc3)C(=O)N2[C@@H]1c1cccc(OCCO)c1	1.51
CCOC(=O)C1=C[C@@H](C(C)(C)C)N(S(=O)(=O)c2ccc(C)cc2)[C@H]1c1ccc(F)cc1	0.575
COC(=O)c1c(CC[C@@H](CO)NC(=O)NCCn2cc(C3(O)CCCC3)nn2)oc(C(C)=O)c1C(=O)OC	0.105
NC(=O)N1C(=O)C2C(C1=O)C1C=C(c3ccc(CO)cc3)C2C(c2cccs2)N1Cc1cccc(OC(F)(F)F)c1 (configuration not stated)	0.522
NC(=O)[C@@H]1[C@H]2C(=O)O[C@H](c3ccccc3)[C@H](c3ccccc3)N2[C@H](c2ccc(O)cc2)[C@@]12C(=O)Nc1ccccc12	-2.06
CC(C)N1C(=O)C[C@@](C(=O)NCC(F)(F)F)(c2ccc([N+](=O)[O-])cc2)[C@H]1c1ccc(CO)cc1	0.0412
COCCCNC(=O)[C@@]1(C)c2ccccc2C(=O)N(C(C)C)[C@H]1c1ccc(CO)cc1	0.776
C=C(/C(=C/C[C@H](OC(C)=O)c1ccccc1OCCO)c1cnc2ccccc2c1)C(C)C	0.0233
C=CCNC(=O)[C@@H]1[C@H]2C(=O)O[C@H](c3ccccc3)[C@H](c3ccccc3)N2[C@H](c2ccc(O)cc2)[C@@]12C(=O)N(C(=O)OCCOC)c1ccc(C#CCNC(N)=O)cc12	0.594
O=C(OCc1ccccc1)C1=CCC2c3[nH]c4ccccc4c3C(=O)C1N2S(=O)(=O)c1ccccc1[N+](=O)[O-] (configuration not stated)	0.497
CC(C)=CCN[C@H](CO)c1ccccc1	0.324
O=C(c1ccccc1)N1Cc2ccccc2C[C@@]2(COC(c3ccc(OCCCO)cc3)=N2)C1=O	0.787
COC(=O)[C@H](Cc1ccccc1)N1CC2=C[C@@H](C3CC3)n3c(=O)n(C)c(=O)n3[C@H]2[C@@H]1[C@@H](O)Cc1ccccc1	-0.0857
COc1ccc(C#Cc2ccc3c(c2)[C@]2(C(=O)N3)[C@H](C(=O)NC[C@H](O)c3ccccc3)[C@H]3C(=O)O[C@H](c4ccccc4)[C@H](c4ccccc4)N3[C@@H]2c2ccc(O)cc2)cc1	0.587
CC(C)C(=C=CC[C@@H](O)c1ccc(OCCO)cc1)C[C@@H](O)COCc1ccccc1	-0.208
CCCCCN1CC=CC23O[C@@H]4C=CCCOC(=O)C4[C@H]2C(=O)N(CCCCCO)[C@@H]3C1=O (some centres not stated)	0.843
CN1C=C(C(=O)OCCS(C)(=O)=O)C(C(=O)OCCS(C)(=O)=O)=CC(c2ccc(CO)cc2)=CC1C1CC1 (configuration not stated)	0.5

Compound	composite z-score
COc1cc(C(O)C2C=CC3C(=O)NC(=O)C3N2Nc2ccccn2)cc(OC)c1OC (configuration not stated)	0.291
CN(C)CCCC[C@@H]1NC(=O)[C@H]2C[C@@H](C(=O)NCCCCCCN)[C@@H](c3ccc(O)cc3)N2C1=O	0.755
Cc1ccc(S[C@]2(C(=O)NCCCN(C)C)CC(=O)N(Cc3cc(C(F)(F)F)cc(C(F)(F)F)c3)[C@@H]2c2ccc(CO)cc2)cc1	-0.256
CC1(C)[C@@H]2CC(C(O)C3C=CC4C(=O)N(c5ccccc5)C(=O)C4N3Nc3ccc([N+](=O)[O-])cc3)=C[C@H]1C2 (some centres not stated)	0.537
O=C1c2ccccc2[C@](Cc2ccccc2I)(C(=O)NCC(F)(F)F)[C@H](c2ccc(CO)cc2)N1Cc1ccccc1Cl	0.34
C=C(COC)C(=O)CC[C@@H](OC(C)=O)c1ccc(CO)o1	1.06
COc1ccccc1CN1C(=O)c2ccccc2[C@@H](C(=O)NC2CC2)[C@@H]1c1ccc(CO)cc1	0.385
COc1ccc(CCNC(=O)[C@@]2(Sc3ccc(C)cc3)CC(=O)N(C(C)C)[C@@H]2c2ccc(CO)cc2I)cc1	-0.622
CCC[C@@H]1C[C@@]1(CCC)[C@@H](NS(=O)(=O)c1cccc2cccnc12)c1ccc(Cl)cc1	0.177
CCCC[C@@H]1C[C@H]1[C@@H](NC(=O)c1ccccc1)c1ccc(C(=O)OC)cc1	-0.686
[N-]=[N+]=Nc1ccccc1[C@@H]1OC(c2ccc(OCCCO)cc2)=N[C@]1(CCS(=O)(=O)c1ccccc1)C(N)=O	0.91
COc1cc2c(cc1O)C(C1CC1)N(Cc1sc3ccccc3c1Cl)CC2 (configuration not stated)	0.982
CO[C@H]1O[C@H](CO)[C@@H](OC(=O)Nc2ccccc2)[C@H](OC(=O)Nc2ccccc2)[C@@H]1OC(=O)Nc1ccccc1	0.872
COc1cccc(-c2cccc(=O)o2)c1	0.698
C=CCN1C(=O)[C@@]2(CC=C)N=C(c3ccc(OCCCO)cc3)O[C@H]2c2ccccc21	0.658
COCCOC(=O)N1C(=O)[C@@]2(c3cc(C#CCC(C(=O)OC)C(=O)OC)ccc31)[C@H](C(=O)Nc1nc3ccccc3s1)[C@H]1C(=O)O[C@H](c3ccccc3)[C@H](c3ccccc3)N1[C@@H]2c1ccccc1OCCO	0.456
O=C1N[C@@H](Cc2ccccc2)C(=O)N2[C@@H]1C[C@@H](C(=O)O)[C@H]2c1cccc(OCCO)c1	0.719
C=CCOC(=O)[C@H]1[C@@H]2C(=O)O[C@@H](c3ccccc3)[C@@H](c3ccccc3)N2[C@@H](c2ccc(OCCOC(=O)[C@H]3C[C@H]4C(=O)N[C@@H](CCCCNC(C)=O)C(=O)N4[C@H]3c3ccc(O)cc3)cc2)[C@]12C(=O)Nc1ccc(I)cc12	1.01
